Reference: PubChem BioAssay (NCI)
This is part of a sample that, as a whole, favours compounds with a hit. Of some 79,000 tested, about 15% had one in any assay. A number with no mark means an inactive call. Active and inactive are the calls of the source. Cut-off read from the data, not from the text of the source: active = growth inhibition above about 70%; inactive = the rest.

Key:
[1] = NCI Yeast Anticancer Drug Screen. Data for the rad52 strain (AID 147);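 note: 0% = growth of vehicle-treated control cultures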; details: S. cerevisiae rad52 mutant growth inhibition, hits give high values
Method in brief: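 Yeast strain carrying a DNA damage repair alteration was exposed to test compounds. Growth inhibition was measured relative to vehicle-treated controls.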

[2] = NCI Yeast Anticancer Drug Screen. Data for the wt1 strain (AID 149);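 note: 0% = growth of vehicle-treated wt1 cultures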; details: S. cerevisiae wt1 strain (SPY 50644) growth inhibition, hits give high values
Method in brief: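 The wt1 strain was treated with compounds, and growth was compared with vehicle-treated cultures to give inhibition.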

[3] = NCI Yeast Anticancer Drug Screen. Data for the rad50EPP+ strain (AID 151);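 note: 0% = growth of vehicle-treated control cultures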; details: S. cerevisiae rad50 mutant strain, hits give high values
Method in brief: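 Yeast strain carrying rad50 alteration (rad50EPP+) exposed to compounds; growth inhibition measured relative to vehicle-treated controls.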

[4] = NCI Yeast Anticancer Drug Screen. Data for the mgt1 strain (AID 153); details: S. cerevisiae mgt1 mutant growth inhibition, hits give high values
Method in brief: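 Yeast mgt1 strain (DNA repair/cell-cycle alteration panel) exposed to compounds; growth inhibition measured relative to vehicle-treated controls.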

[5] = NCI Yeast Anticancer Drug Screen. Data for the rad50 strain (AID 155);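 note: 0% = growth of vehicle-only cultures of the same strain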; details: S. cerevisiae rad50 strain growth inhibition, hits give high values
Method in brief: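 Cells are treated with compound, grown, and their growth is then scored against vehicle-only cultures of the same repair-deficient yeast strain.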

[6] = NCI Yeast Anticancer Drug Screen. Data for the mec2-1 strain (AID 157); details: S. cerevisiae mec2-1 strain, hits give high values
Method in brief: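 mec2-1 yeast strain, carrying an alteration in DNA damage repair or cell cycle control, was exposed to compounds; growth inhibition was measured relative to vehicle-treated controls.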

[7] = NCI Yeast Anticancer Drug Screen. Data for the rad14 strain (AID 159);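 note: 0% = growth of vehicle-treated control cultures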; details: S. cerevisiae rad14 strain growth inhibition, hits give high values
Method in brief: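 Readout: yeast growth inhibition, referenced to vehicle-only cultures. Strain bears a defined alteration in DNA damage repair.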

[8] = NCI Yeast Anticancer Drug Screen. Data for the sgs1 mgt1 strain (AID 161);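 note: 0% = growth of cultures given vehicle only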; details: S. cerevisiae sgs1 mgt1 strain, hits give high values
Method in brief: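 This yeast growth screen uses a strain with defined DNA-repair lesions; compound-treated growth is compared with vehicle-treated growth.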

[9] = NCI Yeast Anticancer Drug Screen. Data for the CLN2oe strain (AID 163);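 note: 0% = growth of vehicle-only control cultures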; details: S. cerevisiae CLN2oe strain, hits give high values
Method in brief: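 Yeast cells carrying a defined cell-cycle control alteration were exposed to test compounds. Growth inhibition was scored against vehicle-treated control cultures.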

[10] = NCI Yeast Anticancer Drug Screen. Data for the cln2 rad14 strain (AID 165);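 note: 0% = growth equal to vehicle treated cultures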; details: S. cerevisiae cln2 rad14 strain, hits give high values
Method in brief: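 Yeast carrying cln2 and rad14 alterations (cell cycle control and DNA damage repair) were exposed to compounds. Growth inhibition was measured against vehicle-treated controls.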

[11] = NCI Yeast Anticancer Drug Screen. Data for the bub3 strain (AID 167); details: S. cerevisiae bub3 mutant strain, hits give high values
Method in brief: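 Part of a panel of yeast mutants defective in DNA damage repair or cell cycle regulation. Each strain is grown with compound, and inhibition is calculated relative to solvent-treated cultures.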

[12] = NCI Yeast Anticancer Drug Screen. Data for the wt2 strain (AID 169);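 note: 0% = growth of vehicle-treated yeast cultures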; details: S. cerevisiae wt2 strain growth inhibition, hits give high values
Method in brief: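 Yeast cells were exposed to test compounds, and growth inhibition was measured relative to vehicle-treated controls.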

[13] = NCI Yeast Anticancer Drug Screen. Data for the sgs1 strain (AID 173);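 note: 0% = growth of vehicle-only control cultures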; details: S. cerevisiae sgs1 mutant, hits give high values
Method in brief: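 Yeast mutant strains carrying defined defects in DNA damage repair or cell cycle control were exposed to test compounds. Growth inhibition was scored against vehicle-treated controls.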

[14] = NCI Yeast Anticancer Drug Screen. Data for the rad18 strain (AID 177); details: S. cerevisiae rad18 mutant growth inhibition, hits give high values
Method in brief: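 Yeast carrying a defined DNA damage repair alteration were exposed to compounds. Growth inhibition was expressed relative to vehicle-treated controls.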

[15] = at 5.0 µM (retest, dose inferred, filed as 0.5)
[16] = at 50.0 µM (retest, dose inferred, filed as 5.0)

O=C1N=C2SC=C(NC(=S)Nc3ccccc3)N2NC12c1ccccc1-c1ccccc12
growth inhibition ([1]; at 1.2 µM): 11%
growth inhibition ([1]; at 3.7 µM): 12%
growth inhibition ([1]; at 11.0 µM): 19%
growth inhibition ([1]; at 33.0 µM): 46%
growth inhibition ([1]; at 100.0 µM): 73% (active)
growth inhibition ([2]; at 1.2 µM): 3%
growth inhibition ([2]; at 3.7 µM): 3%
growth inhibition ([2]; at 11.0 µM): 7%
growth inhibition ([2]; at 33.0 µM): 38%
growth inhibition ([2]; at 100.0 µM): 78% (active)
growth inhibition ([3]; at 1.2 µM): 2%
growth inhibition ([3]; at 3.7 µM): 7%
growth inhibition ([3]; at 11.0 µM): 5%
growth inhibition ([3]; at 33.0 µM): 11%
growth inhibition ([3]; at 100.0 µM): 16%
growth inhibition ([4]; at 1.2 µM): 6%
growth inhibition ([4]; at 3.7 µM): 6%
growth inhibition ([4]; at 11.0 µM): 30%
growth inhibition ([4]; at 33.0 µM): 77% (active)
growth inhibition ([4]; at 100.0 µM): 88% (active)
growth inhibition ([5]; at 1.2 µM): 6%
growth inhibition ([5]; at 3.7 µM): 0%
growth inhibition [5, 15]: 1%
growth inhibition ([5]; at 11.0 µM): 4%
growth inhibition ([5]; at 33.0 µM): 49%
growth inhibition [5, 16]: 48%
growth inhibition ([5]; at 50.0 µM): 78% (active)
growth inhibition ([5]; at 100.0 µM): 76% (active)
growth inhibition ([6]; at 1.2 µM): 15%
growth inhibition ([6]; at 3.7 µM): 13%
growth inhibition [6, 15]: -11%
growth inhibition ([6]; at 11.0 µM): 22%
growth inhibition ([6]; at 33.0 µM): 57%
growth inhibition [6, 16]: 8%
growth inhibition ([6]; at 50.0 µM): 45.9%
growth inhibition ([6]; at 100.0 µM): 81% (active)
growth inhibition ([7]; at 1.2 µM): 10%
growth inhibition ([7]; at 3.7 µM): 3%
growth inhibition ([7]; at 11.0 µM): 14%
growth inhibition ([7]; at 33.0 µM): 49%
growth inhibition ([7]; at 100.0 µM): 84% (active)
growth inhibition [8, 15]: -8%
growth inhibition [8, 16]: 44%
growth inhibition ([8]; at 50.0 µM): 25.6%
growth inhibition ([9]; at 1.2 µM): 12%
growth inhibition ([9]; at 3.7 µM): 4%
growth inhibition ([9]; at 11.0 µM): 13%
growth inhibition ([9]; at 33.0 µM): 64%
growth inhibition ([9]; at 100.0 µM): 76% (active)
growth inhibition [10, 15]: -4%
growth inhibition [10, 16]: 15%
growth inhibition ([10]; at 50.0 µM): 57.9%
growth inhibition ([11]; at 1.2 µM): 10%
growth inhibition ([11]; at 3.7 µM): 5%
growth inhibition [11, 15]: -14%
growth inhibition ([11]; at 11.0 µM): 11%
growth inhibition ([11]; at 33.0 µM): 54%
growth inhibition [11, 16]: 46%
growth inhibition ([11]; at 50.0 µM): 74.7% (active)
growth inhibition ([11]; at 100.0 µM): 70% (active)
growth inhibition ([12]; at 1.2 µM): 2%
growth inhibition ([12]; at 3.7 µM): 4%
growth inhibition ([12]; at 11.0 µM): 23%
growth inhibition ([12]; at 33.0 µM): 76% (active)
growth inhibition ([12]; at 100.0 µM): 90% (active)
growth inhibition ([13]; at 1.2 µM): 10%
growth inhibition ([13]; at 3.7 µM): 15%
growth inhibition ([13]; at 11.0 µM): 28%
growth inhibition ([13]; at 33.0 µM): 81% (active)
growth inhibition ([13]; at 100.0 µM): 90% (active)
growth inhibition ([14]; at 1.2 µM): 14%
growth inhibition ([14]; at 3.7 µM): 19%
growth inhibition ([14]; at 11.0 µM): 24%
growth inhibition ([14]; at 33.0 µM): 49%
growth inhibition ([14]; at 100.0 µM): 77% (active)
